# Reference: paper PMC7862700, “An all-to-all approach to the identification of sequence-specific readers for epigenetic DNA modifications on cytosine”
# Key:
# Test in all cases: DAPPL (digital affinity profiling via proximity ligation, sequencing); 10 mM Tris-HCl pH 7.5, 50 mM NaCl, 1 mM DTT, 4% glycerol, room temperature, 30 min; GST-TFs on glutathione beads, 16-mer random dsDNA library, 0.1% formaldehyde crosslink after washing; high values mean tight binding
# Conditions in all cases: protein: recombinant; tags: N-terminal GST; dsDNA, one strand shown
# ELK1 = molecular target: T1, ELK1 (Homo sapiens, UniProt P19419 1-428)
# T1 sequence: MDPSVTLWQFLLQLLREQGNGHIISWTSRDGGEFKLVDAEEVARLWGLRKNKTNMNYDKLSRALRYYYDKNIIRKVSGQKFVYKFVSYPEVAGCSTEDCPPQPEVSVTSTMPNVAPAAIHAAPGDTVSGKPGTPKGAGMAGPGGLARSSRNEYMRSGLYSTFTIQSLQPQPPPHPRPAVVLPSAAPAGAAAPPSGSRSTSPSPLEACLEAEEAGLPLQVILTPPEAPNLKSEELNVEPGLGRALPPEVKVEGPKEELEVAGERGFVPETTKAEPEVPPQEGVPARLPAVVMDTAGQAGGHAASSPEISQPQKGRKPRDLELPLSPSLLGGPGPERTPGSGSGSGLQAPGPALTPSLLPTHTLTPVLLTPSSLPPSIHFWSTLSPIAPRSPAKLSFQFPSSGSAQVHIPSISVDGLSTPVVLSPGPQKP
# Procedure, shortened: (§1)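 GST fusions of human transcription factors were expressed in yeast and captured with glutathione beads. Once given DNA barcodes and pooled alongside a tag-only sample, they were incubated for 30 min at room temperature with 200 nmole of a random double-stranded 16-mer DNA library in Tris/NaCl/DTT/glycerol buffer, then washed, crosslinked (0.1% formaldehyde), proximity-ligated, PCR-amplified and sequenced on an Illumina NextSeq500. The binding signal of each hexamer is its read frequency for a factor divided by its frequency for the tag-only sample.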
# GABPA = molecular target: T2, GABPA (Homo sapiens, UniProt Q06546 1-454)
# T2 sequence: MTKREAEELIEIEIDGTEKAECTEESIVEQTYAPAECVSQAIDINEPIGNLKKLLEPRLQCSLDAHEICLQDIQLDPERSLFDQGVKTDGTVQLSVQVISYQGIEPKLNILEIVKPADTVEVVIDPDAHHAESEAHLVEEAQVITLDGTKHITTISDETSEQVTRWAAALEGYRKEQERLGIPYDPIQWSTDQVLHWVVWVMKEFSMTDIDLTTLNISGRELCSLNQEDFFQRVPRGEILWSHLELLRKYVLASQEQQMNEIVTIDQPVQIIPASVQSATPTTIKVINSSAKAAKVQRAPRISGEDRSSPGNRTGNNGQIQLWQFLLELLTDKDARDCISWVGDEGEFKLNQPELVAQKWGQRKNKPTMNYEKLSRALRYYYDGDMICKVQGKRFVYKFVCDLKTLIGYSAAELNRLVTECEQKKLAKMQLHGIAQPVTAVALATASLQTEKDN
# Procedure, shortened: as §1
# ERG = molecular target: T3, ERG (Homo sapiens, UniProt P11308 1-479)
# T3 sequence: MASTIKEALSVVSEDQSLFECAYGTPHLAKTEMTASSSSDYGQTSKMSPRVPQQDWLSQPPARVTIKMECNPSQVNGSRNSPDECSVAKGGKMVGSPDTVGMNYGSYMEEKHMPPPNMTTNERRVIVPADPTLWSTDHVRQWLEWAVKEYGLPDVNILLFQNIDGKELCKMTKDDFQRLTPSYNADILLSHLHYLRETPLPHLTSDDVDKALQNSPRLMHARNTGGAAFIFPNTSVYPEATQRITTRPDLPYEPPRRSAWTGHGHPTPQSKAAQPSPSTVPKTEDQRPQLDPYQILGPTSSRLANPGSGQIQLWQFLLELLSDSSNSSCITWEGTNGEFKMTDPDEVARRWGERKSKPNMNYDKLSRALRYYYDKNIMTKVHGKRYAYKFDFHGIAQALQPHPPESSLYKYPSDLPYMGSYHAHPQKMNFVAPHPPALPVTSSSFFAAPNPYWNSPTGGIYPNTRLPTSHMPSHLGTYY
# Procedure, shortened: as §1
# ELF1 = ELF1 (Homo sapiens, UniProt P32519 1-619)
# Procedure, shortened: as §1
# EHF = molecular target: T4, EHF (Homo sapiens, UniProt Q9NZC4 1-300)
# T4 sequence: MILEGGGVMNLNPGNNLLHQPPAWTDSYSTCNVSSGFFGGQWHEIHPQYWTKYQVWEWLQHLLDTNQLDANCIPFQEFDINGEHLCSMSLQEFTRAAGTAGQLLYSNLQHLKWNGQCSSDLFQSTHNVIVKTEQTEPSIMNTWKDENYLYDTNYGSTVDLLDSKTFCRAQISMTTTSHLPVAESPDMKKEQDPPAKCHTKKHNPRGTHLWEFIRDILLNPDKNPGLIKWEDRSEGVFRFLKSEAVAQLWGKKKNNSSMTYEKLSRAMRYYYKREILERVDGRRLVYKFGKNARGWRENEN
# Procedure, shortened: as §1
# SPIB = SPIB (Homo sapiens, UniProt Q01892 1-262)
# Procedure, shortened: as §1
# ELK3 = molecular target: T5, ELK3 (Homo sapiens, UniProt P41970 1-407)
# T5 sequence: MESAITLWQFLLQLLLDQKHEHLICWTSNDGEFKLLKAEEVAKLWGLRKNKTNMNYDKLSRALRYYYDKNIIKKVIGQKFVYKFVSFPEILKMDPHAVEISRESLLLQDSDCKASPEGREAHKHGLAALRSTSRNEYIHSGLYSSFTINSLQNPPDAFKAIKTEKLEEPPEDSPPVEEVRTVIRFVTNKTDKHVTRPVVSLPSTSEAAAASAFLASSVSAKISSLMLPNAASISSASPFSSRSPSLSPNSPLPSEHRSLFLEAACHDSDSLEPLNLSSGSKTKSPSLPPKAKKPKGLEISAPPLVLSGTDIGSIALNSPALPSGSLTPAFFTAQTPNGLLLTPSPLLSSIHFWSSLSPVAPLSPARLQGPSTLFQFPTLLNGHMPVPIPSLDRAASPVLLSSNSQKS
# Procedure, shortened: as §1
# ETV5 = ETV5 (Homo sapiens, UniProt P41161 1-510)
# Procedure, shortened: as §1
# SPIC = molecular target: T6, SPIC (Homo sapiens, UniProt Q8N5J4 1-248)
# T6 sequence: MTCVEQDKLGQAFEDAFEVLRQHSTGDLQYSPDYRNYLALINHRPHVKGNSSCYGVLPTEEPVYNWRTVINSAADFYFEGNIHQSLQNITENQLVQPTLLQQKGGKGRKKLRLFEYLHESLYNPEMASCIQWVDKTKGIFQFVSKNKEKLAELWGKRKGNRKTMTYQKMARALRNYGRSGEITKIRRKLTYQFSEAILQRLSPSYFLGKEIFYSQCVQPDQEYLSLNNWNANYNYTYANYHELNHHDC
# Procedure, shortened: as §1
# ELF4 = ELF4 (Homo sapiens, UniProt Q99607 1-663)
# Procedure, shortened: as §1
# ELK4 = molecular target: T7, ELK4 (Homo sapiens, UniProt P28324-2 1-405)
# T7 sequence: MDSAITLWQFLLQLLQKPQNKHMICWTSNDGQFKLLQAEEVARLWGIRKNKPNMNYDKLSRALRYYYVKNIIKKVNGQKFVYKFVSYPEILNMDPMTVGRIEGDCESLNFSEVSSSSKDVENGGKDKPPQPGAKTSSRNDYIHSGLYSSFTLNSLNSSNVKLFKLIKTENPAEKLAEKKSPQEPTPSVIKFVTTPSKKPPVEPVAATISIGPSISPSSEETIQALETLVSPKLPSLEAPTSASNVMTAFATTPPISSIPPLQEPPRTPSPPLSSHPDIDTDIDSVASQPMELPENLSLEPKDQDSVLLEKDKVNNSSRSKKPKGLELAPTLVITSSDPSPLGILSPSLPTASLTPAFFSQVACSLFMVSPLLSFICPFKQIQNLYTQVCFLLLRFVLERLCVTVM
# Procedure, shortened: as §1
# ELF3 = molecular target: T8, ELF3 (Homo sapiens, UniProt P78545 1-371)
# T8 sequence: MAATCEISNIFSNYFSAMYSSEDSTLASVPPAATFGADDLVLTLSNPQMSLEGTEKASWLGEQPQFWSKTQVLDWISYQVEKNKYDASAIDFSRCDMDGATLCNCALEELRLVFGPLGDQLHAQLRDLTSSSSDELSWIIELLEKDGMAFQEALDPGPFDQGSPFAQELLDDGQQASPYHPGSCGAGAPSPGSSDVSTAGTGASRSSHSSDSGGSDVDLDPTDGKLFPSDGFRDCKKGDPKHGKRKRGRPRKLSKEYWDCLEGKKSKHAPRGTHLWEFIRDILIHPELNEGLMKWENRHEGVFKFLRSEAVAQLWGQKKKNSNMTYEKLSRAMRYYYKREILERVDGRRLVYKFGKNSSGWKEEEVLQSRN
# Procedure, shortened: as §1
# ETV1 = ETV1 (Homo sapiens, UniProt P50549 1-477)
# Procedure, shortened: as §1
# ERF = molecular target: T9, ERF (Homo sapiens, UniProt P50548 1-548)
# T9 sequence: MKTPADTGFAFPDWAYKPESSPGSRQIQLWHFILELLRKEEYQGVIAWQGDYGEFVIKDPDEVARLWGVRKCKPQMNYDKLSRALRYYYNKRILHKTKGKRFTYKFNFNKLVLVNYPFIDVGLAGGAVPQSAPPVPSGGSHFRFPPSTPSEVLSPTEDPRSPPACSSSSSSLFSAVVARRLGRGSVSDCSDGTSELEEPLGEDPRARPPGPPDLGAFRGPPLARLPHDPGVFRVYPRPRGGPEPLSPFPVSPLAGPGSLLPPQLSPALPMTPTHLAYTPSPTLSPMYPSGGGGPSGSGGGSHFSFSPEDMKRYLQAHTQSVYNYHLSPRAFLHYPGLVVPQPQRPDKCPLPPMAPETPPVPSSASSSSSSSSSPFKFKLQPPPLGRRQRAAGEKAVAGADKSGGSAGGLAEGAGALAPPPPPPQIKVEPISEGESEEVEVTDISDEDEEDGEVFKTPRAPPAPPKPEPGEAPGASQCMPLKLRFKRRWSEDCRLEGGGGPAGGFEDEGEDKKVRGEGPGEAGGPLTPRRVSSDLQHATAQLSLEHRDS
# Procedure, shortened: as §1
# ETV3L = molecular target: T10, ETV3L (Homo sapiens, UniProt Q6ZN32 1-361)
# T10 sequence: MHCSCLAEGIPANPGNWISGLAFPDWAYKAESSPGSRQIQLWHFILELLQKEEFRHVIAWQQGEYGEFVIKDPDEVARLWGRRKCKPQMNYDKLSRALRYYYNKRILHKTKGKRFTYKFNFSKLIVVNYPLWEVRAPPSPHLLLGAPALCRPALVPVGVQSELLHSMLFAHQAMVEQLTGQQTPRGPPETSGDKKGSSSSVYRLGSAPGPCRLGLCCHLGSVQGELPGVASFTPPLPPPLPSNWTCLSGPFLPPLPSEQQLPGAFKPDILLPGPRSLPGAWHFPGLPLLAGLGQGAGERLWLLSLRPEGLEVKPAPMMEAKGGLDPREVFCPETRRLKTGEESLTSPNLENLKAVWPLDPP
# Procedure, shortened: as §1
# ETS2 = molecular target: T11, ETS2 (Homo sapiens, UniProt P15036 1-469)
# T11 sequence: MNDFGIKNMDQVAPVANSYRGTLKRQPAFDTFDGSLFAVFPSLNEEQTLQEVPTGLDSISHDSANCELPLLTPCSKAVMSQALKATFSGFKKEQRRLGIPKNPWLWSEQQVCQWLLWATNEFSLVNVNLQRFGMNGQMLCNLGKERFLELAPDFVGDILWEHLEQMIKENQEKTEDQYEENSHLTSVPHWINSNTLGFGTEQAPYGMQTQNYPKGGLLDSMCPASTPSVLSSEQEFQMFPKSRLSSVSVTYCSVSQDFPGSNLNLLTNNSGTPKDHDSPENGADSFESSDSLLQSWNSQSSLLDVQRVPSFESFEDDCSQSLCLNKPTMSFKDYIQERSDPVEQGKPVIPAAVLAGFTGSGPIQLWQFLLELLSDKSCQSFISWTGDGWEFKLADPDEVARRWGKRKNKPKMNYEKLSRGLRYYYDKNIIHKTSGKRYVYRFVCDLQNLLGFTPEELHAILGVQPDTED
# Procedure, shortened: as §1
# SPDEF = molecular target: T12, SPDEF (Homo sapiens, UniProt O95238 1-335)
# T12 sequence: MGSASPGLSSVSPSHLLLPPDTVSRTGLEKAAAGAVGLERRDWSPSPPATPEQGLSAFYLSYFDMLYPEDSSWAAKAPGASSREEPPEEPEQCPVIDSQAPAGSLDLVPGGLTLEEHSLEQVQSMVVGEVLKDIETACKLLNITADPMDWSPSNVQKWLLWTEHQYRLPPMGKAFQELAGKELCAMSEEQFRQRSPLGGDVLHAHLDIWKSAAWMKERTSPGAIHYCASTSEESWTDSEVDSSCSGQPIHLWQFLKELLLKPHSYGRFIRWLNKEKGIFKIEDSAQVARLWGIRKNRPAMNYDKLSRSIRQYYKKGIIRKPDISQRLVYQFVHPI
# Procedure, shortened: as §1
# ETV3 = molecular target: T13, ETV3 (Homo sapiens, UniProt P41162-2 1-143)
# T13 sequence: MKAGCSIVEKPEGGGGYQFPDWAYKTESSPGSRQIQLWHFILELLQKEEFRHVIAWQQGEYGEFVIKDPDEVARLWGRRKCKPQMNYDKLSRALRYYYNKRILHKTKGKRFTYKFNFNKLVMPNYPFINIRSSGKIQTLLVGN
# Procedure, shortened: as §1
# ETV6 = ETV6 (Homo sapiens, UniProt P41212 1-452)
# Procedure, shortened: as §1
# Chain of ELF1 (P32519 whole entry): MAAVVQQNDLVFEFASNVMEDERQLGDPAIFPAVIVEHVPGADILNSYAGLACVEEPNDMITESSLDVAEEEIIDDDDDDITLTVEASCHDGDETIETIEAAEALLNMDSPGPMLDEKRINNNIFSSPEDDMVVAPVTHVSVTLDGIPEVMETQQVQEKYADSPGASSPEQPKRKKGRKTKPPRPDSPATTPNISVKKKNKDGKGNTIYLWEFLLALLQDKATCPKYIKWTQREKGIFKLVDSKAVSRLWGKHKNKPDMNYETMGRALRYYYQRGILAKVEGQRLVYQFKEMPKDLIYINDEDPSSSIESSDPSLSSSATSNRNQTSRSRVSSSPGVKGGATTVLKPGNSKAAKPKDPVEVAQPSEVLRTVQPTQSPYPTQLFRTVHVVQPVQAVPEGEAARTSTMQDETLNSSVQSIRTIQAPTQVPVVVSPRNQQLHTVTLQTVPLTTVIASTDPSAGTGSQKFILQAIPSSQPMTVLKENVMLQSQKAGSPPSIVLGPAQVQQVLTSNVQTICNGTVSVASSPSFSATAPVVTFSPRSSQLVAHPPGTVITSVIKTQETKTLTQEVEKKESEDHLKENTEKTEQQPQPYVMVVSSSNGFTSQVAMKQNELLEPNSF
# Chain of ELF4 (Q99607 whole entry): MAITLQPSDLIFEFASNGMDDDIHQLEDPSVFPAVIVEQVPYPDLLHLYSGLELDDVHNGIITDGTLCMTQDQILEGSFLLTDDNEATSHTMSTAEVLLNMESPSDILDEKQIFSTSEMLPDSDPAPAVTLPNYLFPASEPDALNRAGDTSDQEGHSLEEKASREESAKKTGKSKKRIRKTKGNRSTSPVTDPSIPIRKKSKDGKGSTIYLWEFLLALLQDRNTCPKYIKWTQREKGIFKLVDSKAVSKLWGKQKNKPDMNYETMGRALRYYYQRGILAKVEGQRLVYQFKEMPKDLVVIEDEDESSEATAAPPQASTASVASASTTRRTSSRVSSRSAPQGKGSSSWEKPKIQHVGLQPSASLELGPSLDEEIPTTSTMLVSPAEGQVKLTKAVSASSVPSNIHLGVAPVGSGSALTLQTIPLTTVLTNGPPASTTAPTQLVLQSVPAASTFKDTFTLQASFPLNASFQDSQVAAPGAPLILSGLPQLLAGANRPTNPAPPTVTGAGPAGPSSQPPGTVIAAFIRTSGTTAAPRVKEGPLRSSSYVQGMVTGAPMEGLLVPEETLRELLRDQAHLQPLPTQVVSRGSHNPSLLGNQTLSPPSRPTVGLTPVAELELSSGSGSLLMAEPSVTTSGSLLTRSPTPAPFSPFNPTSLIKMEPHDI
# Chain of ETV6 (P41212 whole entry): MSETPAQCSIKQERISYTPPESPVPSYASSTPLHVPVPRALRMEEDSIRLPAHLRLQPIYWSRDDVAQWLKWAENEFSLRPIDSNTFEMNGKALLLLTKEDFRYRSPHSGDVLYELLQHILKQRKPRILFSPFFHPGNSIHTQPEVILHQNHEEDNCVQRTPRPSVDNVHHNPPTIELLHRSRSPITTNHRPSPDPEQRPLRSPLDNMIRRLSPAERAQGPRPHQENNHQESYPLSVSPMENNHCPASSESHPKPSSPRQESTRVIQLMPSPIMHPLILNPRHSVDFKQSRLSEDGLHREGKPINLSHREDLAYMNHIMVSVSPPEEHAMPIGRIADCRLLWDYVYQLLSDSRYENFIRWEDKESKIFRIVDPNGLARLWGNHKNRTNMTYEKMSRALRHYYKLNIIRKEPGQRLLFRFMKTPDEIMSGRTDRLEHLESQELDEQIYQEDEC
# Chain of SPIB (Q01892 whole entry): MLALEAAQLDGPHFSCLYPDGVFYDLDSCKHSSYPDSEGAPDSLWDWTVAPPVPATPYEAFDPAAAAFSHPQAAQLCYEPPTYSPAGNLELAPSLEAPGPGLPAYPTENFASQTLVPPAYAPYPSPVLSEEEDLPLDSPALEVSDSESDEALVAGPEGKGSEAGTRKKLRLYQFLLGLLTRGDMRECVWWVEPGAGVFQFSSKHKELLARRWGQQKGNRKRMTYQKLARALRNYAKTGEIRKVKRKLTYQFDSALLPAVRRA
# Chain of ETV1 (P50549 whole entry): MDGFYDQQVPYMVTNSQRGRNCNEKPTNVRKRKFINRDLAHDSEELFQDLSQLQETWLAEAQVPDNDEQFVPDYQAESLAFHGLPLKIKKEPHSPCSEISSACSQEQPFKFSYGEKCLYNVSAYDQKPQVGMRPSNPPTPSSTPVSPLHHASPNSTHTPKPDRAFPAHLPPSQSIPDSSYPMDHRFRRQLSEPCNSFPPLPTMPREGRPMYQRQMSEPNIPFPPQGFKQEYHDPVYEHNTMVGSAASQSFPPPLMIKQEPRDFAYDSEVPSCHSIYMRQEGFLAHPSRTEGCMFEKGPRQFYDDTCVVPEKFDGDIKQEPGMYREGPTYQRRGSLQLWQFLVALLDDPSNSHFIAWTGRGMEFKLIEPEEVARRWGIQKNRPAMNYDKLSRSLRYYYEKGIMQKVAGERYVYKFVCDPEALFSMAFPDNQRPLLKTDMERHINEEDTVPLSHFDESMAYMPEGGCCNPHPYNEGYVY
# Chain of ETV5 (P41161 whole entry): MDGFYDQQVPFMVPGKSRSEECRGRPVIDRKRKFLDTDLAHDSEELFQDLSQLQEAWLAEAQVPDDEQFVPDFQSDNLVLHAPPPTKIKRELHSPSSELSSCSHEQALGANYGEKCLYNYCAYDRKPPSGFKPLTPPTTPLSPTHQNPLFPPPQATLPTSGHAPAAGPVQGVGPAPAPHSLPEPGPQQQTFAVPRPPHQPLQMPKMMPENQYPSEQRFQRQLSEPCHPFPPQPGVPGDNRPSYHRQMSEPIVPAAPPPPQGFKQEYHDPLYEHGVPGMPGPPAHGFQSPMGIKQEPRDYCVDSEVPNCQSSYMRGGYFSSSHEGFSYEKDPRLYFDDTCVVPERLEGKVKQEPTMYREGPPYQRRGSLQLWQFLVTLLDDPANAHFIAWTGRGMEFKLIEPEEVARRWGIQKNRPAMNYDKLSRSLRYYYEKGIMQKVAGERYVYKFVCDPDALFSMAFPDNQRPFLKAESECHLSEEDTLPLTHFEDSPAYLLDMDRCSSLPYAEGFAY
sequence,measurement,setting,value
CAGCCC,binding signal,ELK1,"1.16 fold enrichment (6-mer frequency, TF over GST control)"
same,binding signal,GABPA,"1.06 fold enrichment (6-mer frequency, TF over GST control)"
same,binding signal,ERG,"1.18 fold enrichment (6-mer frequency, TF over GST control)"
same,binding signal,ELF1,"1.09 fold enrichment (6-mer frequency, TF over GST control)"
same,binding signal,EHF,"1.16 fold enrichment (6-mer frequency, TF over GST control)"
same,binding signal,SPIB,"1.09 fold enrichment (6-mer frequency, TF over GST control)"
same,binding signal,ELK3,"1.11 fold enrichment (6-mer frequency, TF over GST control)"
same,binding signal,ETV5,"1.07 fold enrichment (6-mer frequency, TF over GST control)"
same,binding signal,SPIC,"1.13 fold enrichment (6-mer frequency, TF over GST control)"
same,binding signal,ELF4,"1.06 fold enrichment (6-mer frequency, TF over GST control)"
same,binding signal,ELK4,"1.19 fold enrichment (6-mer frequency, TF over GST control)"
same,binding signal,ELF3,"1.35 fold enrichment (6-mer frequency, TF over GST control)"
same,binding signal,ETV1,"1.01 fold enrichment (6-mer frequency, TF over GST control)"
same,binding signal,ERF,"1.08 fold enrichment (6-mer frequency, TF over GST control)"
same,binding signal,ETV3L,"1.07 fold enrichment (6-mer frequency, TF over GST control)"
same,binding signal,ETS2,"1.13 fold enrichment (6-mer frequency, TF over GST control)"
same,binding signal,SPDEF,"1.02 fold enrichment (6-mer frequency, TF over GST control)"
same,binding signal,ETV3,"1.05 fold enrichment (6-mer frequency, TF over GST control)"
same,binding signal,ETV6,"1.12 fold enrichment (6-mer frequency, TF over GST control)"
